# PMC12136788
# Over roughly 24,000 sequences, “enrichment r” has its median near 0.99; the highest 2% begin near 3.7. This is one part of a sample in which the highest values are shown more often than they occur.
# T1: UNK ZnF1-3 (human, UniProt Q9C0B0 31-174)
# T1 sequence: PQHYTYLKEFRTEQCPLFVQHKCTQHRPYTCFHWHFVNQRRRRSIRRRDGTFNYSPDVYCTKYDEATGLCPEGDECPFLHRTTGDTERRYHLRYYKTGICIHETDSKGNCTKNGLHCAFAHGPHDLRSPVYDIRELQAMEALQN
# B1: chr8:117878989:117878990:-_ENSG00000164754_ENST00000297338|hu_hu|hu_hu_hu_mus_True|68_98 (ssRNA)
# RNA: GGGAGUUCUACAGUCCGACGAUCCCAGAGGCCCUCGUUUACUGAGAACAAAAUGUGCGUAGAACAUUGUUCUGGCUUGCUAUGAAAUAAGAAGAAACCUGGAUCUCGGCGGGGAGCCGGGAGGGGUGGGUGGCCCGGGGAGGGCAACAGAGGAUUGAGCAUCA
# B2: chr10:79719409:79719410:+_ENSMUSG00000020153_ENSMUST00000020361|mus_mus|FALSE|FALSE (ssRNA)
# RNA: GGGAGUUCUACAGUCCGACGAUCCCAGAUCUUCAGCUUCUGUUCACGCUUGAUCUUCCGUUGCAGCUGCAAGAUGCCAUAAAGGAGUGCUUCGGCCGUGGGCGGGCAGCCUGGCACAUAGAUGUCCACUGGCACAAUGCGGUCCAACAGAGGAUUGAGCAUCA
# B3: chr7:149068622:149068623:-_ENSMUSG00000025139_ENSMUST00000001950|mus_hu|mus_mus_mus_hu_False|38_48 (ssRNA)
# RNA: GGGAGUUCUACAGUCCGACGAUCGUGAGGCCUCUGAGUGUGGCUUGUGGUCUGUCCUGGGUUAGAGUUGUUAAUAUCACGGAACAUACCACUUAAGGAGGUUCUGCCCCGCCUGACACCUUCAUUCCCAAUGGAGAAGAAAUCCAACAGAGGAUUGAGCAUCA
# B4: chr7:54823571:54823572:-_ENSG00000132432_ENST00000352861|hu_mus|hu_hu_hu_mus_False|48_88 (ssRNA)
# RNA: GGGAGUUCUACAGUCCGACGAUCUCCCAUGAUAGCAAAUCCUAUAGCUGUUGCCAUGGCAAUCUUCUGGAAUUCUUUUCUGUCGGGUUUAGUGCAUCUUUUAACCAGCCGAAUUGAGUCCUUUACAAACUGCCGGCUGGGCUCCAACAGAGGAUUGAGCAUCA
# B5: 55316162_55316282_4585_3pUTR_ENSMUSG00000018583_ENSMUST00000018727|mouse|control|control (ssRNA)
# RNA: GGGAGUUCUACAGUCCGACGAUCUGACAACAGGGACUCCUGCCUAAGAGUAUCUUGCUGCUCUUCCAGGACAUAAGUUCGAUUCCCAGCACCUGUGUAGGAGGGCUCACUCACCUGUAACUCCAGCUCCAAGGGGCCACAGGCCAACAGAGGAUUGAGCAUCA
# B6: chr17:56739783:56739784:+_ENSMUSG00000071054_ENSMUST00000095224|mus_mus|FALSE|FALSE (ssRNA)
# RNA: GGGAGUUCUACAGUCCGACGAUCAUAUCUGCUAAACAGGUUCUUCAGAUCCGUGGCUCUGGUUGUAGACGAAAGGCCACUAACCCAGAAAUUCCUACCACAGCUGCUGCGACCCUUCUCUUCUCGGGAAAGCCUUUUUGUAUCCAACAGAGGAUUGAGCAUCA
# B7: chr2:61705769:61705770:-_ENSG00000082898_ENST00000401558|hu_hu|motif|central (ssRNA)
# RNA: GGGAGUUCUACAGUCCGACGAUCAAAUGGGCAUGAAGUAAAAUUUUUAAAAAUGCCUUAAUUUUCAACUUCAUGCAAACGGAAUAAAGAUGACCAAAACAAAAGCUUAAACAAUGGAAGGAUAUUUCACAGAAAAUUUCUUAUCAACAGAGGAUUGAGCAUCA
# B8: chr1:163112212:163112213:-_ENSG00000143248_ENST00000313961|hu_hu|hu_hu_hu_mus_False|78_88 (ssRNA)
# RNA: GGGAGUUCUACAGUCCGACGAUCUUUUAUUAUCAGUAAGAGUGAGUCACAUAGUACAUAAAGUAUUGGAUACAAUAAUCAGGAAACAAACACUAUUGGUCCAGAAUUUAAAACUUUAUGAGCGAAGUGCUGGCACAGGACUUACAACAGAGGAUUGAGCAUCA
# B9: chr1:163112212:163112213:-_ENSG00000143248_ENST00000313961|hu_hu|FALSE|FALSE (ssRNA)
# RNA: GGGAGUUCUACAGUCCGACGAUCUUUAUUUAUCCAGAAGCAUGAGUCACAUAGUACAUAAAGUAUUGAAUACAAAAUUCUAAAGAUAAACACAAUUUUUCUUGAAUUUAAAAUAUAUGGGAUAAAUGCUUACAAAUGGAUUUACAACAGAGGAUUGAGCAUCA
# B10: chr5:145543945:145543946:-_ENSG00000133706_ENST00000545646|hu_mus|FALSE|FALSE (ssRNA)
# RNA: GGGAGUUCUACAGUCCGACGAUCCUGAACGGCCAGUGGUGGGAAAUAAUCAAGCCAGUGCUCUGCUUCAGAAAACUUCACUAUGUCGUCAUCAGAGAGCCCAAGGGAUUUCAUAAUGUCCCACUGGUACUUAGAAGAUCCUGCCAACAGAGGAUUGAGCAUCA
# B11: chr7:141445308:141445309:+_ENSG00000106028_ENST00000265304|hu_hu|hu_hu_hu_mus_False|28_98 (ssRNA)
# RNA: GGGAGUUCUACAGUCCGACGAUCUAUGAUUGUUGUUGCUUGUCGCCUCACAUUGUUUUUAUCCAUGUACUCGCCAUAGUCCACUUUCCCUUCCACAAAUAUACGAGACCCCUUUUUCACAUACUGAUAUGCCACAUCUCUGAGCAACAGAGGAUUGAGCAUCA
# B12: 39165641_39167405_4275_CDS_ENSMUSG00000037475_ENSMUST00000047037|mouse|control|control (ssRNA)
# RNA: GGGAGUUCUACAGUCCGACGAUCUGAAGAGUCCUUGAGAUCGAUGAGACUGUCCUUUACUGUGGAGGAAUGUGAUGGAGAAGGAUGACUAUCAAUUUUGCGGCGUUUUUGUUCCCUGUCAGGCUCCGAGAUAUCUGAUCGGGGCAACAGAGGAUUGAGCAUCA
# B13: chr11:87793471:87793472:-_ENSMUSG00000020483_ENSMUST00000020775|mus_mus|mus_mus_mus_hu_False|68_108 (ssRNA)
# RNA: GGGAGUUCUACAGUCCGACGAUCUGGGGGCUGGGGAAAAAGAAUAAGCUGGAUCCCCCACCCCCCCACAGUGUCAACCCUACACGAGAGUUUUGAAGGCGACUCAUGAAAAUCAGCAGCUCAAACGGCAAUGACCACCCCACCCAACAGAGGAUUGAGCAUCA
# B14: chr8:114060920:114060921:+_ENSMUSG00000033545_ENSMUST00000095176|mus_hu|FALSE|FALSE (ssRNA)
# RNA: GGGAGUUCUACAGUCCGACGAUCCCACUUCUCAGCAGCAGGGGGAGGGCUGGGCGAGCAUAAAGGGGGAGGGAGUCAAAAAGGAGACCCGGAGGGAGAAAAGGAAAAAAAGCAAAAGGAAAAAAGGAAAAAACCCGCGGGGCGCAACAGAGGAUUGAGCAUCA
# B15: chr8:114060920:114060921:+_ENSMUSG00000033545_ENSMUST00000095176|mus_mus|FALSE|FALSE (ssRNA)
# RNA: GGGAGUUCUACAGUCCGACGAUCCGGGUGGAGGUCUGGGCGAACAUAAAGGCGGAGGGUUGGGGUUGGGGAGAGUCACAAAAGAGCCCCGAGGGGAGAAAAAUGAAAAAAGGUGAGGGGGGGAAUCCUCAAAAAAAAUCCGCGCAACAGAGGAUUGAGCAUCA
# Target: T1, UNK ZnF1-3
# Experiment: nsRBNS (natural sequence RNA bind-n-seq); RBNS binding buffer (assumed for nsRBNS): 25 mM Tris pH 7.5, 150 mM KCl, 3 mM MgCl2, 0.01% Triton X-100, 500 ug/ml BSA, 20 U/ml SUPERase-In, 4 C; UNK is unkempt and MSI1 is Musashi-1; names of the RNAs are library labels; protein concentration not given here; high values mean tight binding
row,Binder,binding signal
1,B1,2.44 enrichment R
2,B2,0.695 enrichment R
3,B3,0.716 enrichment R
4,B4,0.587 enrichment R
5,B5,0.768 enrichment R
6,B6,0.796 enrichment R
7,B7,2.43 enrichment R
8,B8,1.53 enrichment R
9,B9,7.3 enrichment R
10,B10,0.979 enrichment R
11,B11,0.605 enrichment R
12,B12,1.19 enrichment R
13,B13,1.65 enrichment R
14,B14,5.92 enrichment R
15,B15,4.66 enrichment R
